Source: PubChem (National Center for Advancing Translational Sciences (NCATS))
VDR inhibitor = inhibitors of human vitamin D receptor; P11473; VDR-SRC2-3 peptide fluorescence polarization, 2 h; Potency, µM, without a hit: max response, negative = inhibition, actives largely listed as inhibitors; 400,000 tested, 0.93% active
Target sequence (P11473 whole entry, looked up): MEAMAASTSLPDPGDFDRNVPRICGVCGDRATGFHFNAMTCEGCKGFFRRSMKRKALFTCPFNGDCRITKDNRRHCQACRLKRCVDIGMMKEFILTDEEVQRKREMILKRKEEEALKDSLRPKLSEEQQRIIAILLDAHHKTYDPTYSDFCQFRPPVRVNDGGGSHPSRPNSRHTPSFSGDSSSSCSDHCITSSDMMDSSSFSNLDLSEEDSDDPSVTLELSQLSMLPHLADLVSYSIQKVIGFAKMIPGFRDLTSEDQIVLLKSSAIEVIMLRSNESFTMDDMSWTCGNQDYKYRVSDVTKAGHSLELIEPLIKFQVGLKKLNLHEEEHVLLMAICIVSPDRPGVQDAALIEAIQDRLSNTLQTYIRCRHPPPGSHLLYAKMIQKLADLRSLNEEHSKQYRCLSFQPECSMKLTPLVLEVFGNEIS
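Fluorescence polarization assay measuring small-molecule disruption of VDR binding to the coregulator peptide SRC2-3. Compounds were pin-transferred (23 nl) into the reagent mix and incubated 2 h at room temperature before reading.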
DT40 TDP1 CPT = growth inhibition of DT40 Tdp1-/-;hTDP1 cells with camptothecin (screen for TDP1 inhibitors); chicken DT40 Tdp1-/-;hTDP1 cells + 20 nM CPT, ATP luminescence, 48 h; AID 686979; 420,000 tested, 12% active; Potency, µM (top dose mostly 46.2 µM), without a hit: top-dose activity change, negative = growth inhibition, usual class: inhibitors; further: nearly all actives have a fitted effect of over 55% in size
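Cell growth measured by CellTiter-Glo luminescence after a minimum 48 h, 37 C compound exposure with 20 nM CPT in Tdp1-knockout DT40 cells stably expressing hTDP1, seeded 400/well; qHTS titration format.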
PLK1 PBD inh = blocks phosphopeptide binding to human PLK1 polo-box domain. P53350. Plk1 PBD binding of FITC phosphopeptide, fluorescence polarization. Potency, µM, for the others: max response, negative = inhibition, usual class: inhibitors. 360,000 tested, 2.8% active. AID 720504; further: series mostly up to about 57 µM; nearly all actives have a fitted effect of over 65% in size
DT40 TDP1 no CPT = qHTS for Inhibitors of human tyrosyl-DNA phosphodiesterase 1 (TDP1): qHTS in cells in absence of CPT; 420,000 tested, 15% active; Potency, µM (series often up to 46.2 µM), for the others: top-dose activity change, negative = growth inhibition, actives largely listed as inhibitors; DT40 Tdp1-/- hTDP1 cells, no CPT, ATP luminescence, 48 h; further: nearly all actives have a fitted effect of over 55% in size
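DT40 Tdp1-/-;hTDP1 cells, no CPT (DMSO vehicle only), 400 cells/well; compounds pin-transferred; ≥48 hr, 37 °C; CellTiter-Glo 30 min RT dark, luminescence read.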
TDP1 inh = blocks human tyrosyl-DNA phosphodiesterase 1. Q9NUW8. recombinant TDP1, AlphaScreen DNA substrate cleavage. Potency, µM (titrated, usually from 130 µM), without a hit: at the top dose activity change, negative = inhibition, most hits filed as inhibitors. 350,000 tested, 0.28% active. AID 485290; further: nearly all actives have a fitted effect of over 40% in size
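Steps: enzyme plus compound, 15 min RT; add biotin/phosphotyrosine-FITC oligonucleotide (15 nM final), react 5 min; add donor/acceptor beads (10 ug/ml final), 10 min; read AlphaScreen. Tdp1 at 1 nM final.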
KAT2A inh = blocks human GCN5L2 histone acetyltransferase; 390,000 tested, 0.21% active; AID 504327; GCN5L2 HAT assay, ThioGlo1 CoA-SH fluorescence; Potency, µM (doses to about 58.9 µM), without a hit: at the highest dose activity change, negative = inhibition, most hits filed as inhibitors; Q92830
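Free CoA generated was detected with ThioGlo1 (50uM) fluorescence at Ex340nm/Em540nm, read immediately and after 20 min at room temperature. Enzyme, 20 nM in HEPES pH 7.5 buffer, saw compounds 15 min before adding 75uM H3(1-25) peptide and 70uM acetyl-CoA.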
Active calls of the source: *; ? = inconclusive; / = no result given; ! = not confirmed by another sample; [ ] = another dose, or the depositor's remark. In the library only some 18% were active in any assay of this set; here they are far more common. The call rests on the fitted dose curve; in most records, active means well fitted curve in the direction sought with a large enough effect; inconclusive means small, poorly fitted or top-dose-only effect, or another doubt; inactive means no such curve, though single readings can be large; an effect the other way counts as inactive or inconclusive. On the % scale 0 is the no-effect control and ±100 the full control effect; potency means the concentration at half of the fitted maximal effect.

SMILES	VDR inhibitor	DT40 TDP1 CPT	PLK1 PBD inh	DT40 TDP1 no CPT	TDP1 inh	KAT2A inh
Cc1c(N)nc([C@H](CC(N)=O)NC[C@H](N)C(N)=O)nc1C(=O)N[C@H](C(=O)N[C@H](C)[C@@H](O)[C@H](C)C(=O)N[C@H](C(=O)NCCc1nc(-c2nc(C(=O)NCCCCN=C(N)N)cs2)cs1)[C@@H](C)O)[C@@H](O[C@@H]1O[C@@H](CO)[C@@H](O)[C@H](O)[C@@H]1O[C@H]1O[C@H](CO)[C@@H](O)[C@H](OC(N)=O)[C@@H]1O)c1cnc[nH]1	/	1.19µM*	/	0.944µM*	/	/
CC1Cc2ccccc2N1C(=O)CSC1=NCCS1 (stereo unspecified)	70.8µM*	10.3µM*	?	?	4.0%	-2.8%
COc1ccccc1S(=O)(=O)N(C)C[C@H]1Oc2cc(C#CCC3CCCC3)ccc2S(=O)(=O)N([C@H](C)CO)C[C@H]1C	/	13µM*	-7.0%	8.2µM*	/	/
O=C(CSc1cccc[n+]1[O-])NN(c1ccccc1)c1ccccc1	8.0%	13.8%	-3.5%	17.6%	8.2%	0.1%
Cc1cc(C)c2c(-n3cccc3)c(C(=O)NNS(=O)(=O)c3ccc(Cl)cc3)sc2n1	-10.5%	-4.7%	-21.5%	-12.5%	2.0%	-4.5%
COc1ccc(Cn2ncc3c4sc(C)cc4n(C)c3c2=O)cc1	/	/	/	/	-3.3%	/
Cc1sc2nc(C3CC3)nc(SCC(=O)N3c4ccccc4CC3C)c2c1C (stereo unspecified)	-3.9%	16.4µM*	-10.3%	20.6µM*	2.9%	-3.6%
COc1ccc(NC(=O)c2sc3nc4c(cc3c2N)CN(C(C)C)CC4)c(OC)c1	-6.3%	23.1µM*	/	?	6.9%	-3.3%
COc1ccc(-c2cc3nc(C)c(CCC(=O)NCc4ccccc4Cl)c(C)n3n2)c(OC)c1	-1.3%	18.4µM*	/	13µM*	3.5%	-5.9%
COc1ccc2[nH]c(C(=O)O)c(NS(=O)(=O)c3ccc(C)cc3C)c2c1	-2.5%	7.2%	?	2.5%	7.3%	-4.9%
Cc1nc(-c2ccc(S(=O)(=O)N(Cc3ccccc3)C(C)C)cc2)co1	0.5%	?	/	14.6µM*	3.3%	-11.1%
Cc1n[nH]c(C)c1N1C(=O)c2cccc3c(N4CCCCCC4)ccc(c23)C1=O	5.9%	?	?	23.1µM*	2.8%	0.1%
COc1ccc(N2C(=O)CCSC23C(=O)N(Cc2ccc(F)cc2)c2ccccc23)cc1Cl (stereo unspecified)	3.2%	9.2µM*	/	8.2µM*	4.2%	-4.0%
CC(C)Cn1c(N)c(C(=O)COC(=O)c2ccc(Br)cc2)c(=O)n(C)c1=O	2.2%	?	1.3%	23.1µM*	-0.5%	-10.8%
COc1ccc(Cl)cc1NC(=O)c1cc(C)nc2c1c(C)nn2-c1ccccc1	8.8%	?	/	?	0.0%	-5.3%
CCN(Cc1ccccc1)S(=O)(=O)c1ccc(C(=O)Nc2nnc(C)o2)cc1	7.4%	23.1µM*	-8.1%	?	5.5%	-3.1%
CCOc1cc(Br)ccc1S(=O)(=O)NCc1ccccc1	-20.8%	-22.0%	3.4%	?	3.9%	4.5%
COc1ccc(-c2cn3c(n2)sc2cc(C(=O)Nc4cccc(OC)c4)ccc23)cc1	-0.6%	?	/	?	1.3%	-12.3%
COc1cccc(-n2c(SCC(=O)NC3CC3)nc3ccccc3c2=O)c1	/	-26.2%	-12.1%	?	/	/
CCOC(=O)[C@]12CCC=C1N(Cc1ccc3c(c1)OCO3)C(=O)[C@H](CC(=O)NCCCOC)C2	/	-9.6%	-1.2%	-26.6%	/	/
O=C(OCn1nnc2ccccc2c1=O)c1cc(-c2ccccc2Cl)nc2ccccc12	-1.2%	-19.1%	0.6%	-2.8%	3.2%	-0.7%
CC(=O)NS(=O)(=O)c1ccc(NS(=O)(=O)c2ccc3ccccc3c2)cc1	8.7%	1.0%	-11.2%	-24.7%	/	1.2%
COc1cc(OC)c(N(C)C(=O)Cn2ncc3c(=O)oc4ccccc4c32)cc1Cl	-2.6%	8.2%	/	12.8%	4.7%	2.6%
O=S(=O)(Nc1cccc(Cl)c1)c1ccc2[nH]c3c(c2c1)CCCCCC3	5.8%	16.4µM*	/	?	7.7%	-15.3%
CCn1c(=S)sc2c(=O)n(CC(=O)Nc3ccccc3)c(C)nc21	-9.2%	?	-11.5%	?	4.7%	-5.2%
SMILES	VDR inhibitor	DT40 TDP1 CPT	PLK1 PBD inh	DT40 TDP1 no CPT	TDP1 inh	KAT2A inh
Cc1ccc(N2C(=O)CS(=O)(=O)C23C(=O)N(Cc2ccccc2F)c2ccccc23)cc1Cl (stereo unspecified)	-15.8%	14.6µM*	/	?	0.9%	-4.9%
CC(C)c1onc(C(=O)N2CCCCCC2)c1[N+](=O)[O-]	-1.2%	-0.1%	10.5%	?	1.1%	3.0%
CCOC(=O)c1cc(C)n(CC2CCC(C(=O)Nc3ccc(OC)c(OC)c3)CC2)c1C (stereo unspecified)	6.6%	-22.5%	/	-18.4%	0.0%	-0.6%
Cc1onc(-c2ccccc2Cl)c1C(=O)Oc1cccc2cccnc12	-18.4%	4.11µM*	8.2%	2.91µM*	1.2%	-8.6%
O=C(c1ccc2c(c1)OCO2)[C@@H]1[C@@H]2C(=O)N(C3CCCCC3)C(=O)[C@@H]2C2c3ccccc3C=CN21 (stereo partly specified)	-0.5%	?	-9.8%	16.4µM*	7.7%	-9.0%
COC(=O)c1c(NC(=O)c2ccco2)sc(C)c1C	-2.9%	-7.5%	-23.9%	-11.4%	6.6%	-1.6%
COc1ccccc1-c1cc2nc(C)c(CCC(=O)NC(C)CCc3ccco3)c(C)n2n1 (stereo unspecified)	13.4%	23.1µM*	5.3%	20.6µM*	3.9%	-14.4%
COC(=O)c1c(SC)nc2ccccc2c1OCc1cc(C)ccc1C	4.8%	-19.7%	/	?	-7.9%	-1.4%
O=c1c(O)cccc2cc(O)c(O)c(O)c12	20µM*!	?	8.44µM*	20.6µM*	/	?
Cc1cnc(CNc2cc(-c3ccccc3C(F)(F)F)ncn2)cn1	-12.9%	3.7%	/	3.7%	/	-13.9%
Cc1[nH]n(-c2nc(-c3cccc([N+](=O)[O-])c3)cs2)c(=O)c1C	-19.5%	?	-28.5%	20.6µM*	10.1%	1.1%
COc1ccc(Cl)cc1N(CC(=O)N1CCCC1)S(=O)(=O)c1ccc(C)cc1	9.3%	?	-5.2%	?	/	-7.6%
O=C(NCCCn1ccnc1)c1ccc(N2CCCCC2)c([N+](=O)[O-])c1	-3.1%	-1.0%	-2.8%	?	7.0%	-6.4%
Cc1nc2ccccc2nc(C)c1=NOCC(=O)N(c1ccccc1)C(C)C	14.5%	?	-0.6%	18.4µM*	-2.6%	-14.7%
CN(C(=O)Nc1ccccc1)C1CCCCC1	-3.4%	4.1%	2.6%	1.5%	/	-5.6%
Cc1ccc(CN2[C@@H](c3ccccc3)COCCS2(=O)=O)cc1	-11.9%	?	-11.6%	?	/	-4.9%
COc1cccc(C(=O)NC(=S)Nc2ccc(N3CCCC3)cc2)c1	12.4%	?	-10.1%	16.4µM*	13.7%	-5.7%
O=C(CSc1nc(C2CCCCC2)nc2ccccc12)NCc1ccco1	6.6%	?	-6.2%	20.6µM*	/	0.8%
